PfHsp40 rescue: compounds rescuing yeast from Plasmodium falciparum HSP40 toxicity; S. cerevisiae expressing PfHsp40, growth rescue, ATP luminescence; 0.68% of 340,000 active; growth rescue, % at 12.5 µM; in the data active means growth rescue above about 28%, passing the limit was not always enough; inconclusive means no clear call, values can overlap the other calls;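 further: yeast W303a lacking pdr1 and pdr3 grown in galactose medium; growth measured after three days at 30 °C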
Mtb BioA inh: inhibitors of Mycobacterium tuberculosis BioA enzyme. purified M. tuberculosis BioA enzyme, plate reader. inhibition, % at 9.99 µM. 0.096% of 360,000 active. AID 602481; in the data active means inhibition above about 40%; inconclusive means no clear call, values can overlap the other calls
Yp Topo-I inh: blocks Yersinia pestis topoisomerase I activity | Y. pestis Topo-I cleavage product accumulation, plate reader | activity, % at 10 µM | 0.064% of 360,000 active | AID 504884; in the data active means activity above about 50%, passing the limit was not always enough; inconclusive means no clear call, values can overlap the other calls
PrP UTR inh: suppresses PrP 5' UTR mRNA reporter expression; cell-based PrP 5' UTR mRNA reporter, plate reader; inhibition, % (concentration not given with the values); 0.35% of 340,000 active; in the data active means inhibition above about 52%; further: 0 = median of the neutral control wells
FadD28 FP inh: blocks FadD28 binding to the bisubstrate probe | 0.22% of 360,000 active | AID 588549 | fluorescence polarization | inhibition, % at 12.5 µM; in the data active means inhibition above about 8.5%, passing the limit was not always enough; inconclusive means no clear call, values can overlap the other calls
* = called active by the depositor; ? = inconclusive; nt = no result given. Most compounds without a hit are left out; they make up all but 1.1% or so of the library.

SMILES	PfHsp40 rescue	Mtb BioA inh	Yp Topo-I inh	PrP UTR inh	FadD28 FP inh
O=C(c1cccs1)c1coc2ccc(O)cc12	48*	-2	-4	-101	-6
COc1cc2c(cc1NC(=O)C(C)Sc1ccc(NC(C)=O)cc1)oc1ccccc12 (configuration not stated)	33*	-2	20	-11	-5
C[C@H]1CN([C@@H](C)CO)C(=O)CCCn2nncc2CO[C@H]1CN(C)S(=O)(=O)c1cn(C)cn1	nt	-2	nt	nt	nt
COC(=O)[C@]1(Cc2ccccc2)N[C@H](CN(C)S(=O)(=O)c2ccc(-c3ccccc3)cc2)[C@@H]2C(=O)N(C)C(=O)[C@@H]21	0	-1	23	-12	11*
Cc1cc(C)c(S(=O)(=O)N2CCC(C(=O)NCc3ccc(Cl)cc3Cl)CC2)c(C)c1	38*	-4	-10	-8	-2
O=C(CN1CCCc2ccccc21)N/N=C/c1ccccc1	0	nt	-5	-61	-1
CCn1c(SCC(=O)N2CCCc3ccccc32)nnc1-c1ccco1	48*	1	-3	-2	-2
CC1=NN(c2nc(-c3ccc(Cl)cc3)cs2)C(=O)C1	3	nt	-14	-17	?
O=C(O)CC(C(=O)O)N1C(=O)/C(=C/c2ccc(-c3nc4ccccc4s3)o2)SC1=S (configuration not stated)	14	-3	-14	-19	29*
CCOC(=O)c1c(C)[nH]c(/C(C)=N/O)c1C	1	0	-15	-5	-2
Oc1ccc(Cl)cc1-c1cc(-c2cccc(Br)c2)n[nH]1	0	nt	-26	-40	-13
Cc1cc(O)c(CN(C)C)c2c1C(=O)/C(=C/c1ccco1)O2	1	nt	-6	0	-4
COc1ccc(-c2sc3ccccc3c2-c2ccc(OCCN(C)C)cc2)cc1	19	-1	-20	-4	-12
O=C(N/N=C/C(Cl)=C/c1ccc([N+](=O)[O-])cc1)C(=O)Nc1ccc(C(=O)O)cc1	85*	nt	3	-7	-1
N#C[C@@H]1[C@@H](c2ccc(-c3ccncc3)cc2)[C@@H](CO)N1C(=O)C1CCCCC1	nt	0	nt	nt	nt
O=C(N[C@@H]1CC[C@@H](CCNC(=O)C2CCCC2)O[C@@H]1CO)c1ccccn1	nt	0	nt	nt	nt
Cc1cccc(S(=O)(=O)N[C@H]2CC[C@@H](CCn3cc(-c4ccccn4)nn3)O[C@H]2CO)c1	nt	5	nt	nt	nt
COC(=O)COc1ccc(C)cc1-n1nc2ccccc2n1	44*	-1	4	-13	-1
CC(C)NC(=O)N(C)C[C@@H]1Oc2cc(-c3ccccc3F)ccc2S(=O)(=O)N([C@@H](C)CO)C[C@H]1C	nt	0	nt	nt	nt
COc1cccc(/C=N/Nc2nccnc2Cl)c1O	88*	nt	2	48	-3
C[C@H]1CCCCO[C@H](CN(C)Cc2ccc(C(F)(F)F)cc2)[C@@H](C)CN([C@@H](C)CO)C(=O)c2cc(NC(=O)CCCN(C)C)ccc2O1	nt	-2	nt	nt	nt
CC1=Nc2ccccc2/C1=C/c1c(N)n2c(S(=O)(=O)C(C)C)nsc2nc1=O	0	1	2	-31	5
O=c1c2c([nH]c3ccccc13)CCCC2	1	0	-1	-10	-1
CCC(=O)N[C@@H]1CC[C@@H](CC(=O)NCc2ccccc2OC)O[C@@H]1CO	nt	2	nt	nt	nt
COc1ccc(CC(=O)Nc2cccc(-c3csc(C)n3)c2)cc1	5	1	6	-3	-2
SMILES	PfHsp40 rescue	Mtb BioA inh	Yp Topo-I inh	PrP UTR inh	FadD28 FP inh
C[C@@H]1CN([C@@H](C)CO)C(=O)c2ccccc2-c2ccccc2CO[C@@H]1CN(C)S(=O)(=O)c1ccc(Cl)cc1	nt	4	nt	nt	nt
CC(C)=CCNc1ncnc2c1c(C#N)cn2C1OC(CO)C(O)C1O (configuration not stated)	-1	nt	-6	-1	-2
Cc1nnc(NC(=O)CN2CC(C)OC(C)C2)s1 (configuration not stated)	28*	-1	3	-64	-4
Brc1ccc(-c2cn3nc4c(nc3n2)CCCC4)cc1	-2	nt	0	41	-1
COc1ccc(C(=O)NNC(=O)c2cc(C)nc3ccccc23)cc1	0	-1	-3	-1	-1
Cc1cc2c(=Cc3ccc(N(C)C)cc3)c3ccccc3n2[n+]1C	180*	nt	-35	-22	-3
CC(C)(C)C1CCc2nc(NC(=O)Cc3cn4ccsc4n3)sc2C1 (configuration not stated)	1	3	62*	-45	0
Cc1ccc(CNC(=O)CSc2ccc(-c3ccccn3)nn2)cc1	219*	nt	5	4	-1
Oc1ccc(CNc2ccccc2F)c2cccnc12	39*	-1	-8	20	-3
CC(NCCN(C)C)C1CCC2C3CCc4cc(O)ccc4C3CCC12C (configuration not stated)	63*	nt	4	-20	-5
COc1ccc(NC(=O)Nc2ccc3c(c2)C(=O)N([C@H](C)CO)C[C@@H](C)[C@H](CN(C)S(=O)(=O)c2cccs2)O3)cc1	nt	1	nt	nt	nt
Cc1ccc(NC(=O)CCCN2C(=O)/C(=C/C=C/c3ccccc3)SC2=S)cc1	0	-4	-4	-4	0
CCOC(=O)c1c(N2C(=O)CC(Sc3ccccc3C(=O)O)C2=O)sc2c1CCCC2 (configuration not stated)	41*	nt	16	-22	-1
Cn1c(=O)cc(OCC(=O)N2CCN(c3cccc(C(F)(F)F)c3)CC2)c2ccccc21	48*	-1	12	6	-1
CC1CCC/C(=C\Nc2ccc(C(=O)O)c(O)c2)C1=O (configuration not stated)	-1	nt	0	-51	4
COc1ccc(NC(=O)Nc2ccc3c(c2)CC(=O)N([C@@H](C)CO)C[C@@H](C)[C@H](CN(C)C(=O)Nc2ccc(F)cc2)O3)cc1	nt	-1	nt	nt	nt
COc1ccc(NC(=O)N(C)C[C@@H]2OCCCC[C@@H](C)Oc3ccc(NC(=O)CCCCCC(=O)Nc4ccccc4N)cc3C(=O)N([C@H](C)CO)C[C@@H]2C)cc1	nt	-1	nt	nt	nt
Clc1ccc(OCCn2cnc3ccccc32)c(Cl)c1	28*	0	32	-51	-2
Cc1ccc(S(=O)(=O)Nc2ccc3cc([N+](=O)[O-])ccc3c2[N+](=O)[O-])cc1	352*	4	-8	-17	5
O=C(O)CCCN1C(=O)/C(=C/C=C/c2ccco2)SC1=S	2	nt	-18	-10	19*
C[C@H](C[C@H](O)[C@H]1OC1(C)C)C1=C2C[C@H](O)C3[C@@]4(C)CCC(=O)C(C)(C)C4CC[C@]3(C)[C@@]2(C)CC1 (some centres not stated)	40*	-1	16	-4	-1

Screening results deposited in PubChem by Broad Institute.
